Compounds without any hit were thinned out: in the full panel of roughly 83,000, 20% have a hit.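 Note: values are percent growth. 100 is the growth of untreated cells, values between 100 and 0 indicate rising inhibition; between -100 and 0 indicates cell death.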 Activity calls are given as the source filed them. Rule for the calls: active = growth percent below 10; inactive = the rest.

The values that follow come from PubChem BioAssay (NCI).

The subject of the first assay is HT29 colon. The experiment in a line: NCI-60 one-dose screen, 48 h (100 = growth as untreated, 0 = no growth, -100 = all killed). The following applies: 10 µM unless noted.
Take `COc1cc(C2CC(=O)Nc3c2cnn3C)cc(OC)c1OC` (stereo unspecified): the growth is 105% (inactive).

As for `C=C(c1ccc(C(=O)NCCCn2ccnc2)cc1)c1cc2c(cc1C)C(C)(C)CCC2(C)C`, the growth was 16.1% (inactive).

Consider `Nc1c(Br)cc2c(c1Br)Cc1cc(Cl)ccc1-2`, for which the growth was 111% (inactive).

For the compound `CCCCCCCCCCCCNC(=O)N[C@H](C(=O)N[C@H]1/C=C/CCNC(=O)/C=C/[C@H](C)NC1=O)C(C)C`, the growth was 11.8% (inactive).

As for `C=C(C)[C@@H]1CC[C@]2(C(=O)NS(=O)(=O)c3ccccc3)CC[C@]3(C)[C@H](CC[C@@H]4[C@@]5(C)CC[C@H](OC(=O)NS(=O)(=O)c6ccccc6)C(C)(C)[C@@H]5CC[C@]43C)[C@@H]12`, the growth was 20.8% (inactive).

On to `FC(F)(F)c1cc(-c2nnc3n2N=C(Cl)CS3)cc(C(F)(F)F)c1`, for which the growth was 113% (inactive).

On to `Cc1cc(-c2ccccc2)on1`, for which the growth was 106% (inactive).

For `CNC(=O)c1c(NC(=O)c2cccc(C(F)(F)F)c2)sc2c1CCC(=O)C2`, the growth is 4.59% (active).

Regarding `COc1ccccc1/C=C/C(=O)CCC(=O)O`, the growth was 107% (inactive).

In the case of `CCc1c(C)c2ccc(O)c(-c3cc(-c4ccccc4)c(C#N)c(=O)[nH]3)c2oc1=O`, the growth is 125% (inactive).

For the compound `O=C1OCC2=C1C(c1ccccc1)c1cc3c(cc1N2CCO)OCO3` (stereo unspecified), the growth is 12.5% (inactive).

As to `CCCCCCCCCCCCNC(=O)N[C@H](C(=O)N[C@H]1/C=C/OCCNC(=O)/C=C/[C@H](C(C)C)NC1=O)C(C)C`, the growth is 34.9% (inactive).

Turning to `COc1ccc(-n2nc(C(=O)Nc3ccc(F)cc3)nc2-c2cc(OC)c(OC)c(OC)c2)cc1`, the growth is 95.8% (inactive).

Consider `COc1ccc2c(c1)OC1=C(C(=O)OC1)C2c1cc(OC)c2c(c1)OCCO2` (stereo unspecified), for which the growth is 5.47% (active).

With `O=S1(=O)NCCN1CCNc1nccc(-c2c(-c3cccc(O)c3)nc3sccn23)n1`, the growth was 71.6% (inactive).

Consider `O=C(CC(=O)C(F)(F)C(F)(F)C(F)(F)F)c1cc2ccccc2o1`, for which the growth is 103% (inactive).

For the compound `Clc1cc2nc(-c3ccccc3)c(-c3ccccc3)nc2cc1Cl`, the growth is 88.5% (inactive).

As to `CC(C)(C)c1ccc(C(=O)Nc2sc3cc(O)ccc3c2C(N)=O)cc1`, the growth was 23.8% (inactive).

In the case of `CC1=CCC2C1CC=C(C)C(CC[C@H]1[C@@](C)(O)CCC3OC(C)(C)[C@H](OC(=O)c4ccccc4)CC[C@@]31C)C2(C)C` (stereo partly specified), the growth was 76.6% (inactive).

As for `CC(=O)C1CCC2C3CC(C)=C4CC(O)CCC4(C)C3CCC12C` (stereo unspecified), the growth was 96.4% (inactive).

In the case of `CCN(CCC#N)c1ccccc1`, the growth is 109% (inactive).

With `O=S1(=O)NCCCN1CCNc1nccc(-c2c(-c3cccc(O)c3)nc3sccn23)n1`, the growth was 56.2% (inactive).

Turning to `COc1ccc(-c2conc2-n2nc(-c3ccccc3)nc2-c2ccccc2)cc1`, the growth is 102% (inactive).

For `COc1ccccc1CNCCCN1C(=O)c2ccc3c4c(ccc(c24)C1=O)C(=O)N(CCCCNCCCN)C3=O`, the growth was -20.1% (active).

On to `Cc1ccc(C(=O)CC(=O)C(F)(F)C(F)(F)C(F)(F)F)s1`, for which the growth was 110% (inactive).

With `O=C1CCCN1C(O)CCN(Cc1ccccc1)Cc1ccc(Cl)cc1` (stereo unspecified), the growth was 98.4% (inactive).

Turning to `Nc1c(N)c2ccccc2c2ccccc12`, the growth is 108% (inactive).

Take `CCOC(=O)C1=C(C)NC(=S)NC1c1ccccc1` (stereo unspecified): the growth is 110% (inactive).

Turning to `CCOC(=O)C1=C(C(=O)OCC)N(c2cc(OC)c(OC)c(OC)c2)C(N)=C(C#N)C1c1cc(=O)[nH]c2ccccc12` (stereo unspecified), the growth was 112% (inactive).

Turning to `CC(=O)Nc1ccc(/C=N/N2CCCCCC2)cc1`, the growth is 102% (inactive).

With `CCOC(=O)c1cnc(SCC)nc1SC#N`, the growth was 81.5% (inactive).

`COc1cc(OC)c(C(=O)/C=C/c2cccc(OC(C)=O)c2)cc1CC=C(C)C`: the growth was 84.2% (inactive).

With `COc1cc2ccc(C(C)=O)cc2cc1OC`, the growth was 112% (inactive).

Take `CN1CCCN(CCNc2nccc(-c3c(-c4cccc(O)c4)nc4sccn34)n2)S1(=O)=O`: the growth is 38.7% (inactive).

In the case of `CCN(CC)c1ccc(/C=C2/NC(=O)NC2=O)cc1`, the growth was 16.5% (inactive).

For `CCOC(=O)c1ccc2c(c1)[n+](=O)c(C(=O)c1ccc3ccccc3c1)c(C(F)(F)F)n2[O-]`, the growth was -97.4% (active).

A further assay deals with SNB-75 CNS. The assay is described as above. The following applies: 10 µM unless noted.
`COc1cc(C2CC(=O)Nc3c2cnn3C)cc(OC)c1OC` (stereo unspecified): the growth is 92% (inactive).

Turning to `C=C(c1ccc(C(=O)NCCCn2ccnc2)cc1)c1cc2c(cc1C)C(C)(C)CCC2(C)C`, the growth is 41.4% (inactive).

In the case of `Nc1c(Br)cc2c(c1Br)Cc1cc(Cl)ccc1-2`, the growth is 72.4% (inactive).

In the case of `CCCCCCCCCCCCNC(=O)N[C@H](C(=O)N[C@H]1/C=C/CCNC(=O)/C=C/[C@H](C)NC1=O)C(C)C`, the growth is -94.9% (active).

In the case of `C=C(C)[C@@H]1CC[C@]2(C(=O)NS(=O)(=O)c3ccccc3)CC[C@]3(C)[C@H](CC[C@@H]4[C@@]5(C)CC[C@H](OC(=O)NS(=O)(=O)c6ccccc6)C(C)(C)[C@@H]5CC[C@]43C)[C@@H]12`, the growth was 45.3% (inactive).

Turning to `Cc1cc(-c2ccccc2)on1`, the growth is 99.2% (inactive).

Consider `CNC(=O)c1c(NC(=O)c2cccc(C(F)(F)F)c2)sc2c1CCC(=O)C2`, for which the growth was -7.71% (active).

On to `COc1ccccc1/C=C/C(=O)CCC(=O)O`, for which the growth is 98.5% (inactive).

As for `NNc1ccc(S(N)(=O)=O)cc1`, the growth was 89.9% (inactive).

On to `CCc1c(C)c2ccc(O)c(-c3cc(-c4ccccc4)c(C#N)c(=O)[nH]3)c2oc1=O`, for which the growth is 52.7% (inactive).

With `O=C1OCC2=C1C(c1ccccc1)c1cc3c(cc1N2CCO)OCO3` (stereo unspecified), the growth is 31.4% (inactive).

Take `CCCCCCCCCCCCNC(=O)N[C@H](C(=O)N[C@H]1/C=C/OCCNC(=O)/C=C/[C@H](C(C)C)NC1=O)C(C)C`: the growth was 46.5% (inactive).

As to `COc1ccc2c(c1)OC1=C(C(=O)OC1)C2c1cc(OC)c2c(c1)OCCO2` (stereo unspecified), the growth was 30% (inactive).

As for `O=S1(=O)NCCN1CCNc1nccc(-c2c(-c3cccc(O)c3)nc3sccn23)n1`, the growth was 73.3% (inactive).

In the case of `O=C(CC(=O)C(F)(F)C(F)(F)C(F)(F)F)c1cc2ccccc2o1`, the growth is 92.2% (inactive).

Take `Clc1cc2nc(-c3ccccc3)c(-c3ccccc3)nc2cc1Cl`: the growth was 87.9% (inactive).

Take `CC(C)(C)c1ccc(C(=O)Nc2sc3cc(O)ccc3c2C(N)=O)cc1`: the growth is 95.9% (inactive).

For `CC1=CCC2C1CC=C(C)C(CC[C@H]1[C@@](C)(O)CCC3OC(C)(C)[C@H](OC(=O)c4ccccc4)CC[C@@]31C)C2(C)C` (stereo partly specified), the growth is 75.9% (inactive).

In the case of `CC(=O)C1CCC2C3CC(C)=C4CC(O)CCC4(C)C3CCC12C` (stereo unspecified), the growth was 100% (inactive).

As to `CCCCCCCCCCCCCC`, the growth is 72.4% (inactive).

For the compound `CCN(CCC#N)c1ccccc1`, the growth was 98.6% (inactive).

Take `O=S1(=O)NCCCN1CCNc1nccc(-c2c(-c3cccc(O)c3)nc3sccn23)n1`: the growth is 37.9% (inactive).

Turning to `COc1ccc(-c2conc2-n2nc(-c3ccccc3)nc2-c2ccccc2)cc1`, the growth is 98.3% (inactive).

For `COc1ccccc1CNCCCN1C(=O)c2ccc3c4c(ccc(c24)C1=O)C(=O)N(CCCCNCCCN)C3=O`, the growth was 53.9% (inactive).

`Cc1ccc(C(=O)CC(=O)C(F)(F)C(F)(F)C(F)(F)F)s1`: the growth was 96% (inactive).

On to `O=C1CCCN1C(O)CCN(Cc1ccccc1)Cc1ccc(Cl)cc1` (stereo unspecified), for which the growth was 101% (inactive).

As to `Nc1c(N)c2ccccc2c2ccccc12`, the growth was 84.8% (inactive).

As for `CCOC(=O)C1=C(C)NC(=S)NC1c1ccccc1` (stereo unspecified), the growth was 82.6% (inactive).

Consider `CCOC(=O)C1=C(C(=O)OCC)N(c2cc(OC)c(OC)c(OC)c2)C(N)=C(C#N)C1c1cc(=O)[nH]c2ccccc12` (stereo unspecified), for which the growth is 83% (inactive).

As to `CC(=O)Nc1ccc(/C=N/N2CCCCCC2)cc1`, the growth was 86.2% (inactive).

On to `CCOC(=O)c1cnc(SCC)nc1SC#N`, for which the growth is 93.1% (inactive).

With `COc1cc(OC)c(C(=O)/C=C/c2cccc(OC(C)=O)c2)cc1CC=C(C)C`, the growth was 77.5% (inactive).

Take `CN1CCCN(CCNc2nccc(-c3c(-c4cccc(O)c4)nc4sccn34)n2)S1(=O)=O`: the growth is 12.9% (inactive).

Turning to `CCN(CC)c1ccc(/C=C2/NC(=O)NC2=O)cc1`, the growth is 59.1% (inactive).

With `CCOC(=O)c1ccc2c(c1)[n+](=O)c(C(=O)c1ccc3ccccc3c1)c(C(F)(F)F)n2[O-]`, the growth was -100% (active).
